# Test results from ChEMBL document CHEMBL4513216, “Probing the Open Global Health Chemical Diversity Library for Multistage-Active Starting Points for Next-Generation Antimalarials” (ACS Infect Dis, 2020).
# About 8,600 (12%) of roughly 69,000 compounds showed an effect of 50% or more. The list comes from a sample in which strong results are over-represented; it also holds similar structures and randomly drawn compounds.
# Tested on: Plasmodium berghei
# Test: Screen against P. berghei liver stage (PbLuc), transformed with Luciferase, at 10uM
# Assay type: functional, HepG2
# Conditions: tested at 10 uM
row,SMILES,INHIBITION [%]
1,CC(=O)Nc1nc(C2CCN(C(=O)c3ccncc3)CC2)cs1,-9.27
2,CCC(=O)NC1CCCN(Cc2ccc(-n3ccnc3)cc2)C1 (stereo not drawn),41.5
3,CCc1nnc(CN2CCCC2Cn2cc(C)cn2)o1 (stereo not drawn),-29.1
4,CCS(=O)(=O)N1C[C@@H](OCc2cccnc2)[C@H]2OCCC[C@H]21,44.9
5,O=C(c1ccccc1)N1CCN(C2CCc3ccc(F)cc32)CC1 (stereo not drawn),49.4
6,COc1ncc(NCc2ccc(Cl)c(Cl)c2)cc1C(N)=O,71.8
7,O=C(c1ccco1)N1CC[C@H]2C[C@@H](c3nccs3)O[C@@H]2C1,-7.59
8,Cc1ncc(C(=O)N2C[C@@H]3CC[C@H]2CN(S(=O)(=O)N(C)C)C3)c(C)n1,34.8
9,O=C(Nc1cn[nH]c1)NC1CCN(c2ccccc2OC(F)F)C1 (stereo not drawn),29.8
10,COCC(C)N(C)C(=O)NC1CCN(c2ncccn2)CC1 (stereo not drawn),52.2
11,CCc1nnsc1C(=O)N1CCOC(c2nc(C)n[nH]2)C1 (stereo not drawn),51.3
12,CC(C)n1cc(CN2CCCN(C(=O)CC3CCCCC3)CC2)cn1,4.71
13,Cn1c(C2CC2)nc2cc(NC(=O)C3CC=CC3)ccc21,-22.4
14,CNc1cccc(C2CCCN(C(=O)c3cncs3)C2)n1 (stereo not drawn),5.56
15,N#Cc1ccc(OC2CCN(C(=O)Cc3cccs3)CC2)nc1,65.7
16,Cc1cc(CN(CCCO)c2ccccc2)on1,56.5
17,Cc1nc2c(c(Nc3ccccn3)n1)CN(S(C)(=O)=O)CC2,-10.4
18,O=C([C@@H]1CCO[C@@H]2CCN(CC3CCOCC3)C[C@H]21)N1CCCC1,30.3
19,CCC(Nc1nccc(C2CCCC2)n1)c1ccccn1 (stereo not drawn),22.5
20,CN(Cc1cc2n(n1)CCN(C(=O)[C@H]1CCCO1)C2)Cc1nccs1,50.3
21,CN(C)C(=O)COC[C@]12COC[C@H]1CN(Cc1ccco1)C2,-3.33
22,NC(=O)N1CCC(NCc2cc(Br)ccc2Cl)CC1,34.7

row,SMILES,INHIBITION [%]
1,Cc1ccc(Nc2ncnc3c2CCN(CC2CCOC2)CC3)cc1 (stereo not drawn),29.8
2,CN(C)[C@@H]1CCN(C(=O)Cc2cccs2)[C@H]1Cc1ccncc1,74.2
3,Cc1cc(CC2COc3ccccc3C2)cnc1N (stereo not drawn),75.1
4,COCCN1CCO[C@H]2CN(C(=O)c3ccncc3F)C[C@H]21,-52.3
5,CC(C)Cn1cc2nc(N3CCCC(C)C3)[nH]cc-2c1=O (stereo not drawn),-40.4
6,CN(CCCc1cnn(C)c1)C(=O)C1CCCN(C2CCCC2)C1 (stereo not drawn),37.6
7,CCC(O)CN1CCN(C(=O)c2cccc3[nH]ncc23)CC1 (stereo not drawn),-29.8
8,Cc1ccc(C)c2c1NC(=O)C2CC(=O)O (stereo not drawn),-95.1
9,CC(=O)NCCNC(=O)c1nc(C2CC2)n(-c2ccccc2Cl)n1,8.46
10,COC[C@@]12CCC[C@@H]1CN(C(=O)CN(C)C)C2,56.4
11,COc1ccc(Cl)cc1Nc1nc(N)c(C(C)=O)s1,9.32
12,O=C(NC1CC1)[C@H]1COC[C@H]2CN(c3ncc(F)cn3)C[C@H]21,58.5
13,CN(CC(C)(CO)CO)C(=O)Nc1cc(Cl)cc(Cl)c1,26.515
14,CCc1nccn1C1CCCN(C(=O)c2ccc3c(c2)nnn3C)C1 (stereo not drawn),12.7
15,Cc1ccc(C(=O)Nc2ccc(N(C)C)cn2)n1C,-75.9
16,Cc1nc(CN2CCCn3cnc(COC(C)C)c3C2)cs1,66
17,CCc1nc(C)cn1C(=O)Nc1ccccc1,48.6
18,CCc1ccc(CN(CCN(C)C)Cc2ccc(C)s2)nc1,22
19,Cc1nn(C)c(Cl)c1C1CCCN1C(=O)c1ccncc1 (stereo not drawn),38.5
20,COc1ccc(N(C)C(=O)c2cccc(S(C)(=O)=O)c2)cn1,40.7
21,CCCc1ncc(CNC2(c3ccc(Cl)cc3)CC2)cn1,44.8
22,Cc1nc(O)cc([C@@H]2CN(C(=O)C3CC3)C[C@H]2c2ccccc2F)n1,60.55

row,SMILES,INHIBITION [%]
1,CC(C)CCC(=O)NCC(=O)N1CCCCCC1c1ccco1 (stereo not drawn),19.3
2,Cc1ccc(CN2C[C@@H]3COC[C@@H](NS(C)(=O)=O)[C@@H]3C2)o1,-6.02
3,Cc1cc(C)n(CCC(=O)N2CCCCC2c2nccs2)n1 (stereo not drawn),36.3
4,Cc1cc(C)n(-c2ccc(CNCc3ccc(C)o3)cn2)n1,34.75
5,O=C(NCC1CC1)c1cc2c(s1)CCN2c1ncccn1,75.6
6,Cc1cc(NC(C)c2n[nH]c(C)n2)n2nc(C)c(C)c2n1 (stereo not drawn),18.4
7,Cn1ncc2c(N3CCC(CCO)CC3)nc(C(C)(C)C)nc21,22.9
8,Cc1cn(Cc2ccc(F)cc2)nc1N,-46.4
9,CN1CCC2(CC1)CN(C(=O)c1cccnc1)Cc1ccccc12,33.4
10,CCn1nc(C)c2nnn(CC(=O)Nc3ccccc3F)c(=O)c21,40.8
11,CN1CSC[C@H]1C(=O)N1CCC(CCc2ccccc2)CC1,-29
12,CN(C)C(=O)[C@@H]1C[C@@H]2CCN(Cc3nccs3)C[C@@H]2O1,19.9
13,COCCN1CCc2cc(C(=O)NC(C)C)c(NCC3CC3)nc2CC1,70.8
14,Cc1cc(NCCO)nc(N2CCC(Cc3ccccc3)CC2)c1C#N,29.1
15,Cc1cc(-c2cnn(CCNC(=O)c3snnc3C)c2C2CC2)on1,21.9
16,O=C(O)c1ccc(N2CCC(Oc3ccc(Cl)cc3)CC2)nc1,29.4
17,Cc1nc(-c2ccco2)ccc1C(=O)NCCN1CCN(C)CC1,23.5
18,CN(C)CC1CSCCCN1C(=O)c1ccc(-n2cccc2)cc1 (stereo not drawn),35.8
19,O=C(N[C@@H]1CCN(Cc2ccc(F)cc2F)C[C@H]1O)c1cccnc1,-26.8
20,CCN1CC(CN(C)Cc2nc(-c3ccoc3)oc2C)CC1=O (stereo not drawn),39.6
21,CN(C)CCOCC1CN(Cc2cccc(F)c2)Cc2nccn2C1 (stereo not drawn),86.7
22,CC(O)c1cn(CC2CCN(C(=O)c3cccc(N(C)C)c3)CC2)nn1 (stereo not drawn),55.7

row,SMILES,INHIBITION [%]
1,Cc1cccnc1NC(=O)C1(n2cnnn2)CCCCC1,49.5
2,Cc1ccc(-c2cc(C3=NC(=CN4CCN(C)CC4)NO3)[nH]n2)cc1,41.8
3,Cc1ccc(NC2CCN(C(=O)CCc3ccccc3)CC2)nn1,-26.6
4,c1cc(CN2CCC3(CCOCC3COCC3CC3)CC2)co1 (stereo not drawn),38.3
5,CC(C)N1CCC2(CC1)CC(NS(C)(=O)=O)c1ccccc1O2 (stereo not drawn),-12.2
6,CCN1CCN(c2nc(O)cc(Cc3ccccc3F)n2)CC1,10.9
7,Cc1c(C(=O)N2CCC(C(=O)c3nc4ccccc4s3)CC2)cnn1C,11.025
8,NC(=O)c1cccc(CCNC(=O)N2CCCC2)c1,58.1
9,CCn1cc(NC(=O)c2cccc(OCC(F)(F)F)n2)cn1,51.5
10,CCN1CC(COC(=O)c2ccc(Br)cc2F)CC1=O (stereo not drawn),0.0459
11,Cc1cc2nc(C(C)C)cc(NCCc3cccn3C)n2n1,39.5
12,O=C(c1cscn1)N1CCc2[nH]nc(Nc3ccccc3)c2C1,-15.625
13,O=C(O)c1cc(-c2cccs2)nc2c(Cl)cnn12,47.1
14,COCCN1CCO[C@@H]2CN(Cc3sccc3C)C[C@@H]2C1,24.6
15,NC(=O)C1CCCN(Cc2ccc(C(=O)Nc3cnns3)cc2)C1 (stereo not drawn),40.15
16,OCC1(NCc2cnc(-c3ccsc3)s2)CCOCC1,-11.7
17,Cc1cccc(CN2C[C@@H]3OCCN(C)[C@@H]3C2)n1,-22.7
18,COc1ccc(-c2nc(CCNC(=O)NCC3CCOC3)co2)cc1 (stereo not drawn),1.04
19,Cc1ncc2c(n1)C1(CCN(C(=O)C3CC3)CC1)OCC2,7.15
20,CCOCC1CN(C(=O)Cc2ccccn2)Cc2cnn(C)c21 (stereo not drawn),-45.8
21,CN1CCC(Oc2ccc(NC(=O)c3ccccc3Br)cc2)CC1,51.8
22,CCCN1CCC(N2CCC(Cn3cc(C4CC4)nn3)CC2)CC1,52.2

row,SMILES,INHIBITION [%]
1,CS(=O)(=O)c1ccc(C(=O)N2CCCC(n3cccn3)C2)cc1 (stereo not drawn),18.8
2,COCCNCc1cc2cc(C)cc(C)c2[nH]c1=O,14.6
3,CN(C)C(=O)c1nnc2ccc(N3CCOCC3)cc2n1,-13.9
4,Cc1nccn1CCN(C)C(=O)C1CCN(C(=O)C2CCC2)CC1,16.9
5,CC(=O)N1CCC1c1cc(NC2CCOCC2)nc(C)n1 (stereo not drawn),11.65
6,CN1CCC(N(C)CCC(=O)N2CCC(Oc3ccc(Cl)cc3)CC2)C1 (stereo not drawn),67.4
7,CO[C@H]1CN(C(=O)c2cccc(C)n2)CC[C@@]12CCCO2,21.7
8,CN(C)CCn1c2c(ccc1=O)CCN(C(=O)c1ccoc1)CC2,-73.5
9,CCN(C1CCN(C(=O)c2cccc(Cl)c2)CC1)S(C)(=O)=O,50
10,Cc1ccc(CN2C[C@@H]3CN(c4ncc(F)cn4)C[C@@H]3C2)cc1,46.7
11,COCC(=O)N1CCc2ccc(=O)n(Cc3csc(C)n3)c2CC1,2.41
12,N#Cc1cccc(N2CC3(CCN(C(=O)c4ccnnc4)C3)CC2=O)c1 (stereo not drawn),-13.1
13,CC(C)N1CCCC(CNC(=O)c2ccnc(-n3ccnc3)c2)C1 (stereo not drawn),-33
14,COc1ccc(C(=O)C2CCCN(Cc3cnn(C)c3C)C2)c(OC)c1 (stereo not drawn),14.3
15,Cc1nc(CN(C)C2CCCN(c3cccnn3)C2)no1 (stereo not drawn),-31.9
16,COc1ccc2c(c1)OCC(CNC1CCc3ncnn3C1)=C2 (stereo not drawn),35.1
17,CC(=O)NCCNC(=O)c1sc(-c2ccc(Cl)cc2)nc1C,-14.75
18,CSc1ccc(CNC(=O)Cc2c(C)n[nH]c2C)cc1,21.8
19,COCC1CC2(CCN(Cc3ccncc3)CC2)CN1C(C)C (stereo not drawn),12.6
20,COCCN1Cc2ccccc2C2(CCN(C(=O)c3ccno3)CC2)C1,-1.36
